This is part of a sample that, as a whole, favours compounds with a hit. Of some 83,000 tested, about 20% had one in any assay.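 96-well plates, one dose, 48 hours. Percent growth reported; active if below 10.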 Activity calls are given as the source filed them.
Tested on: T-47D breast
Test: NCI-60 one-dose screen, 48 h (100 = growth as untreated, 0 = no growth, -100 = all killed)
Conditions: 10 µM unless noted

SMILES	growth
COc1ccc(-c2cn(-c3cccc(C(=O)/C=C/c4ccc(O)c(OC)c4)c3)c(=O)[nH]2)cc1	32.1% (inactive)
Cc1ccccc1N1C(c2ccccc2)=NNC12C=CC(=O)c1c(O)cccc12 (stereo unspecified)	87.7% (inactive)
COc1cc(Nc2ccnc3ccc(Br)cc23)cc(OC)c1OC	40.9% (inactive)
CN1CCN(Cc2ccc(NC(=O)c3cncc(C#Cc4ccc(N)nc4)c3)cc2C(F)(F)F)CC1	8.16% (active)
COc1ccc(Sc2[nH]c(C=O)c3ccccc23)cc1	57.2% (inactive)
COCCOCCOCc1n(Cc2ccc3ccccc3n2)c2ccccc2[n+]1Cc1ccc2ccccc2c1	4.77% (active)
COc1ccc(C2C3CCc4ccccc4C3=NN2C(=O)c2cc(OC)c(OC)c(OC)c2)cc1O (stereo unspecified)	87% (inactive)
O=c1[nH]cnc2nc[nH]c12	111% (inactive)
Fc1ccc2nc(-c3ccc(-c4noc(-c5ccc(Cl)cc5)n4)cc3)[nH]c2c1	92.9% (inactive)
CCNS(=O)(=O)c1ccc(C)cc1	106% (inactive)
OC(c1cc(-c2ccc(C(F)(F)F)cc2)nc(-c2ccc(C(F)(F)F)cc2)c1)C1CCCCN1 (stereo unspecified)	-67.9% (active)
CC1(C)C(N(O)C(=O)Nc2ccc(Cl)cc2)N(c2ccc(Cl)cc2)C(=O)N1CC(=O)N/N=C/C=C/c1ccc([N+](=O)[O-])o1 (stereo unspecified)	34.3% (inactive)
Cc1cc(N=Nc2ccc(-c3ccc(N=Nc4ccc(O)c(C(=O)O)c4)cc3)cc2)c(N)c(N=Nc2ccc(C(=O)O)cc2)c1N	78.6% (inactive)
NC(N)=N/N=C\c1cccc(OCc2ccccc2)c1	26.6% (inactive)
CNC(=O)c1ccccc1Sc1ccc2c(/C=C/c3ccccn3)n[nH]c2c1	-12.4% (active)
CC(=O)c1c(C)nc(-c2cc(C)cc(Cl)c2)nc1-c1cccc(Oc2ccccc2)c1	72.3% (inactive)
CCN(CC)Cc1cc(Nc2nc(NC3CCC(N(C)C)CC3)c3ccccc3n2)ccc1OC (stereo unspecified)	53.9% (inactive)
Cc1nc2c(-c3cnc(N)nc3)nc(N3CCOCC3)nc2n1C(C)C	-18% (active)
C[C@@H]1C[C@H](N)C[C@H](c2ccncc2NC(=O)c2ccc(F)c(-c3c(F)cccc3F)n2)C1	4.14% (active)

SMILES	growth
Nc1nonc1-c1nc2ccccc2n1Cc1ccc(F)cc1	61.3% (inactive)
C=CC[C@]1(O)CC[C@H]2[C@@H]3CCc4cc(O)ccc4[C@H]3CC[C@@]21C	82.5% (inactive)
[Ag].[Ag].[NH-]S(=O)(=O)c1ccc(N=Nc2cc(N=Nc3ccc(S([NH-])(=O)=O)cc3)c3c(NC(=O)C(Cl)Cl)cccc3c2OC(=O)C(Cl)Cl)cc1.[c-]1nccs1.[c-]1nccs1	7.8% (active)
CCCCCCCCCCCCCCC(C(=O)OCC)C(=O)OCC	101% (inactive)
CN(C)c1ccc(C(c2ccccc2)c2ccc(N(C)C)cc2)cc1	86.7% (inactive)
Cc1n(Cc2ccc3ccccc3n2)cc[n+]1Cc1ccc2ccccc2c1	0.908% (active)
FC(F)(F)c1ccc(/C=N/Nc2nnc3n2N=C(c2ccc(Cl)cc2)CS3)cc1	65.5% (inactive)
CS(=O)(=O)Nc1cc(-c2cc3ncc(C#N)c(Nc4ccc(Oc5ccccc5)c(Cl)c4)c3s2)cnc1Cl	15.8% (inactive)
Cc1cc(C)c2c(n1)sc1c(Nc3ccc(O)cc3)ncnc12	39.6% (inactive)
c1ccc(C2=Nc3ccccc3SC2)cc1	100% (inactive)
COc1cc2c(cc1OCCCOc1cc3c(cc1OC)C(=O)N1CCC[C@H]1C=N3)C=CC(C)(C)O2	62.6% (inactive)
C=CCn1c(C)nc2cc(Nc3nc(N4CCOCC4)nc4nc[nH]c34)ccc21	75.4% (inactive)
C=C1NC(=O)C(C(C)CC)NC(=O)C2CSCC(NC(=O)CCC(=O)O)C(=O)NC(Cc3ccccc3)C(=O)NC(C)C(=O)NC(CC(C)CC)C(=O)NC(C(=O)NC(Cc3ccccc3)C(=O)N3CCCC3C(=O)N2)C(C)OC(=O)C(CO)NC(=O)C(C(O)COC)N(C)C(=O)C(C(C)C)NC(=O)C(CC(C)CC)NC1=O (stereo unspecified)	60.2% [6 µM] (inactive)
COc1ccc(-c2nc(-c3cc(OC)cc(OC)c3)[nH]c2-c2ccc(OC)cc2)cc1	6.56% (active)
N#Cc1nc(-c2cccc(Br)c2)cc(-c2ccc(Nc3nc(N4CCCCC4)nc(N4CCCCC4)n3)cc2)c1N	-52.6% (active)
NC(N)=N/N=C\c1ccc(OCc2ccccc2)cc1	35.7% (inactive)
CCN(CC)CCC(CNc1ccnc2cc(Cl)ccc12)c1ccc(O)cc1 (stereo unspecified)	114% (inactive)
COS(=O)(=O)CCN(CCOS(C)(=O)=O)S(C)(=O)=O	98% (inactive)

Tested on: BT-549 breast
Test: as above
Conditions: 10 µM unless noted

SMILES	growth
COc1ccc(-c2cn(-c3cccc(C(=O)/C=C/c4ccc(O)c(OC)c4)c3)c(=O)[nH]2)cc1	4.04% (active)
Cc1ccccc1N1C(c2ccccc2)=NNC12C=CC(=O)c1c(O)cccc12 (stereo unspecified)	77% (inactive)
COc1cc(Nc2ccnc3ccc(Br)cc23)cc(OC)c1OC	53.7% (inactive)
CN1CCN(Cc2ccc(NC(=O)c3cncc(C#Cc4ccc(N)nc4)c3)cc2C(F)(F)F)CC1	18.7% (inactive)
COc1ccc(Sc2[nH]c(C=O)c3ccccc23)cc1	-7.47% (active)
COCCOCCOCc1n(Cc2ccc3ccccc3n2)c2ccccc2[n+]1Cc1ccc2ccccc2c1	-9.56% (active)
COc1ccc(C2C3CCc4ccccc4C3=NN2C(=O)c2cc(OC)c(OC)c(OC)c2)cc1O (stereo unspecified)	89% (inactive)
O=c1[nH]cnc2nc[nH]c12	105% (inactive)
CC(=O)O[C@H]1[C@H](CC#CC#CC[C@@H]2C[C@]3(C)[C@H]4CC=C5[C@H]6[C@@H](C)[C@H](C)CC[C@]6(C(=O)NCCN(CCN)CCN)CC[C@@]5(C)[C@]4(C)CC[C@H]3C(C)(C)[C@H]2OC(C)=O)C[C@]2(C)[C@H]3CC=C4[C@H]5[C@@H](C)[C@H](C)CC[C@]5(C(=O)NCCN(CCN)CCN)CC[C@@]4(C)[C@]3(C)CC[C@H]2C1(C)C	99.9% (inactive)
Fc1ccc2nc(-c3ccc(-c4noc(-c5ccc(Cl)cc5)n4)cc3)[nH]c2c1	93.9% (inactive)
CCNS(=O)(=O)c1ccc(C)cc1	114% (inactive)
OC(c1cc(-c2ccc(C(F)(F)F)cc2)nc(-c2ccc(C(F)(F)F)cc2)c1)C1CCCCN1 (stereo unspecified)	-79% (active)
CC1(C)C(N(O)C(=O)Nc2ccc(Cl)cc2)N(c2ccc(Cl)cc2)C(=O)N1CC(=O)N/N=C/C=C/c1ccc([N+](=O)[O-])o1 (stereo unspecified)	-19.1% (active)
Cc1cc(N=Nc2ccc(-c3ccc(N=Nc4ccc(O)c(C(=O)O)c4)cc3)cc2)c(N)c(N=Nc2ccc(C(=O)O)cc2)c1N	67.3% (inactive)
NC(N)=N/N=C\c1cccc(OCc2ccccc2)c1	94.1% (inactive)
CNC(=O)c1ccccc1Sc1ccc2c(/C=C/c3ccccn3)n[nH]c2c1	16.2% (inactive)
CC(=O)c1c(C)nc(-c2cc(C)cc(Cl)c2)nc1-c1cccc(Oc2ccccc2)c1	64.3% (inactive)
CCN(CC)Cc1cc(Nc2nc(NC3CCC(N(C)C)CC3)c3ccccc3n2)ccc1OC (stereo unspecified)	107% (inactive)
Cc1nc2c(-c3cnc(N)nc3)nc(N3CCOCC3)nc2n1C(C)C	-3.32% (active)
C[C@@H]1C[C@H](N)C[C@H](c2ccncc2NC(=O)c2ccc(F)c(-c3c(F)cccc3F)n2)C1	51.2% (inactive)

SMILES	growth
Nc1nonc1-c1nc2ccccc2n1Cc1ccc(F)cc1	58% (inactive)
C=CC[C@]1(O)CC[C@H]2[C@@H]3CCc4cc(O)ccc4[C@H]3CC[C@@]21C	93.6% (inactive)
[Ag].[Ag].[NH-]S(=O)(=O)c1ccc(N=Nc2cc(N=Nc3ccc(S([NH-])(=O)=O)cc3)c3c(NC(=O)C(Cl)Cl)cccc3c2OC(=O)C(Cl)Cl)cc1.[c-]1nccs1.[c-]1nccs1	104% (inactive)
CCCCCCCCCCCCCCC(C(=O)OCC)C(=O)OCC	104% (inactive)
CN(C)c1ccc(C(c2ccccc2)c2ccc(N(C)C)cc2)cc1	101% (inactive)
Cc1n(Cc2ccc3ccccc3n2)cc[n+]1Cc1ccc2ccccc2c1	-0.0129% (active)
FC(F)(F)c1ccc(/C=N/Nc2nnc3n2N=C(c2ccc(Cl)cc2)CS3)cc1	58.2% (inactive)
CS(=O)(=O)Nc1cc(-c2cc3ncc(C#N)c(Nc4ccc(Oc5ccccc5)c(Cl)c4)c3s2)cnc1Cl	51% (inactive)
Cc1cc(C)c2c(n1)sc1c(Nc3ccc(O)cc3)ncnc12	50.6% (inactive)
c1ccc(C2=Nc3ccccc3SC2)cc1	107% (inactive)
COc1cc2c(cc1OCCCOc1cc3c(cc1OC)C(=O)N1CCC[C@H]1C=N3)C=CC(C)(C)O2	-0.137% (active)
O=[N+]([O-])c1cccc(N=C(Nc2cccc([N+](=O)[O-])c2)c2ccccc2)c1	82% (inactive)
C=CCn1c(C)nc2cc(Nc3nc(N4CCOCC4)nc4nc[nH]c34)ccc21	90.3% (inactive)
C=C1NC(=O)C(C(C)CC)NC(=O)C2CSCC(NC(=O)CCC(=O)O)C(=O)NC(Cc3ccccc3)C(=O)NC(C)C(=O)NC(CC(C)CC)C(=O)NC(C(=O)NC(Cc3ccccc3)C(=O)N3CCCC3C(=O)N2)C(C)OC(=O)C(CO)NC(=O)C(C(O)COC)N(C)C(=O)C(C(C)C)NC(=O)C(CC(C)CC)NC1=O (stereo unspecified)	7.87% [6 µM] (active)
COc1ccc(-c2nc(-c3cc(OC)cc(OC)c3)[nH]c2-c2ccc(OC)cc2)cc1	51% (inactive)
N#Cc1nc(-c2cccc(Br)c2)cc(-c2ccc(Nc3nc(N4CCCCC4)nc(N4CCCCC4)n3)cc2)c1N	-69.5% (active)
NC(N)=N/N=C\c1ccc(OCc2ccccc2)cc1	89.3% (inactive)
CCN(CC)CCC(CNc1ccnc2cc(Cl)ccc12)c1ccc(O)cc1 (stereo unspecified)	80.5% (inactive)
COS(=O)(=O)CCN(CCOS(C)(=O)=O)S(C)(=O)=O	97.5% (inactive)

From PubChem BioAssay (NCI)
